# Tests used:
# Details in all cases: concentration: 1 μM,replicates: in singlicate; n = 1
# MAP3K15 = test system: MAP3K15
# MAP3K1 = test system: MAP3K1
# MAP3K2 = test system: MAP3K2
# MAP3K3 = test system: MAP3K3
# MAP3K4 = test system: MAP3K4
# MAP4K2 = test system: MAP4K2
# MAP4K3 = test system: MAP4K3
# MAP4K4 = test system: MAP4K4
# MAP4K5 = test system: MAP4K5
# MAPKAPK2 = test system: MAPKAPK2
# 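Also: KINOMEscan kinase panel screen.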
SMILES,%Inh (MAP3K15) [%],%Inh (MAP3K1) [%],%Inh (MAP3K2) [%],%Inh (MAP3K3) [%],%Inh (MAP3K4) [%],%Inh (MAP4K2) [%],%Inh (MAP4K3) [%],%Inh (MAP4K4) [%],%Inh (MAP4K5) [%],%Inh (MAPKAPK2) [%]
Cc1ccc2c(-c3ccnc(Nc4ccc(C(F)(F)F)cc4)n3)cnn2n1 [GW819776],10,0,20,0,0,0,0,0,0,0
CS(=O)(=O)c1cccc(CNc2nc(Nc3ccc4c(c3)[C@@H]3C[C@@H]4CNC3=O)ncc2C(F)(F)F)c1,0,0,65,47,0,68,68,40,0,0
OCCn1cc(-c2cnc3nnn(Cc4ccc5ncccc5c4)c3n2)cn1,0,0,0,0,0,0,0,0,0,0
NC(=O)Nc1sc(-c2ccc(F)cc2)cc1C(N)=O [GW789449],16,10,85,72,18,23,0,26,13,0
Cn1ccc2ncnc(Oc3ccc(NC(=O)Nc4cccc(C(F)(F)F)c4)c(Cl)c3)c21,0,0,6,0,4,6,0,12,1,0
CSc1nccc(-c2c(-c3ccc(F)cc3)ncn2CCCN2CCOCC2)n1.Cl [SB-217146],0,0,23,1,0,0,0,0,0,0
COC(=O)c1cccc(NC(=O)NC2CCN(c3ccnc(NCc4ccc(F)cc4)n3)CC2)c1 [GSK1379860],0,24,8,0,22,0,0,0,0,0
COc1cccc(CNC(=O)NC2CCN(c3ccnc(Nc4cc(OC)c(OC)c(OC)c4)n3)C2)c1 (stereo not drawn) [GSK1379765],0,10,0,0,0,0,1,1,3,46
Cc1cccc2c(-c3ccncc3)c(-c3ccc(F)cc3)nn12.Cl [GW461487],100,13,19,0,20,0,0,9,0,0
O=C(Nc1cccc(Oc2ccc3nccn3n2)c1)Nc1cccc(C(F)(F)F)c1,0,17,3,10,30,0,3,68,26,0
O=C(Nc1ccc(Oc2ccc3nc(NC(=O)C4CC4)cn3n2)c(F)c1)c1cccn(-c2ccccc2)c1=O,0,0,0,15,24,0,4,1,0,13
CS(=O)c1ccc(-c2coc3ccc(-c4n[nH]c(=O)o4)cc23)cc1 (stereo not drawn),37,0,0,11,5,2,1,0,0,0
Nc1nccc(-c2ccc3c(N)n[nH]c3c2)n1 [GSK1034945],0,20,10,0,5,67,4,6,0,79
Cn1ccc2ncnc(Oc3ccc(NC(=O)Nc4cccc(C(F)(F)F)c4)c(F)c3)c21,0,0,0,18,13,0,20,17,40,22
CN(c1cccc(CNc2nc(Nc3ccc4c(c3)CC(=O)N4)ncc2C(F)(F)F)c1)S(C)(=O)=O,0,0,44,11,3,0,18,34,0,0
O=C(NOCC1CC1)c1cc(Br)c(F)c(F)c1Nc1ccc(I)cc1Cl,0,0,0,0,0,0,0,0,0,0
CNC(=O)c1ccccc1Nc1nc(Nc2cccc(CS(C)(=O)=O)c2)ncc1C.O=CO [GSK1520489],9,10,94.4,94,85,96.3,91,0,4,0

SMILES,%Inh (MAP3K15) [%],%Inh (MAP3K1) [%],%Inh (MAP3K2) [%],%Inh (MAP3K3) [%],%Inh (MAP3K4) [%],%Inh (MAP4K2) [%],%Inh (MAP4K3) [%],%Inh (MAP4K4) [%],%Inh (MAP4K5) [%],%Inh (MAPKAPK2) [%]
Cc1ccc(CC(=O)N2CCc3cc(-c4cn(C)c5ncnc(N)c45)ccc32)cc1 [GSK2634758],0,10,55,22,90.3,3,96.7,0,77,6
C[C@@H]1CCN(C(=O)N2CCCC2)C[C@@H]1N(C)c1ncnc2[nH]ccc12,31,36,17,16,7,0,8,0,0,0
CN1CCN(CCCNc2nccc(-c3c(-c4ccc(F)cc4)nn4cc(C(N)=O)ccc34)n2)CC1 [GW622475],0,24,0,0,16,0,0,65,33,0
CC(=O)Nc1ccc(-c2cc3ncnc(SCC(=O)O)c3s2)cc1,27,16,5,1,37,17,22,0,0,0
COc1cc2ncn(-c3cc(OCC4CCCCC4)c(C(N)=O)s3)c2cc1OC [GSK204559],0,30,0,0,0,0,0,35,38,0
COc1cccc(C2=C(Nc3cccc(Cl)c3)C(=O)NC2=O)c1 [SB-341556],21,28,17,29,15,0,84,19,2,20
CCN1CCN(CCCC(=O)Nc2n[nH]c3nc(-c4ccc(O)cc4)c(Br)cc23)CC1 [SB-731579],0,0,0,0,0,0,0,7,5,17
O=C1NCCc2[nH]c(-c3ccncc3)cc21,85,5,0,23,3,52,15,25,6,–
CCn1c(-c2nonc2N)nc2cncc(CNC3CCNCC3)c21.Cl [SB-747651],3,6,13,0,14,0,0,0,0,19
CN(c1ccccc1CNc1nc(Nc2ccc3c(c2)CC(=O)N3)ncc1C(F)(F)F)S(C)(=O)=O,0,0,61,63,6,17,42,0,13,0
CN(c1ccc2c(c1)nc(NCc1ccc(F)cc1)n2C)c1ccnc(Nc2ccc(CS(C)(=O)=O)cc2)n1.Cl [GW813244],24,26,31,23,2,0,40,10,11,0
C[C@@H](Oc1cc(-n2cnc3ccc(-c4ccncc4)cc32)sc1C(N)=O)c1ccccc1Cl [GSK483724],0,41,4,0,21,10,10,11,15,0
CC(=O)c1c(-c2ccncc2)[nH]c(-c2ccncc2)c1C [GW493036],0,5,0,0,9,0,0,16,0,23
Cl.c1ccc(Oc2ccc(Nc3ccnc4cc(-c5ccc(CN6CCNCC6)o5)ccc34)cc2)nc1 [GW567142],3,1,0,0,0,0,0,0,13,0
CCNCC(Cc1ccccc1)NC(=O)c1cc(Br)c(-c2ccnc3[nH]ccc23)s1.Cl.Cl (stereo not drawn) [GSK1383280],0,12,33,0,0,27,4,37,0,0
CC(=O)Nc1nc2cnc(Nc3cc(NC(=O)c4cccc(CC(C)(C)C#N)c4)ccc3C)nc2s1,22,13,0,36,0,0,0,7,0,0
N#Cc1cccc(C(=O)NC2CCN(c3ccnc(Nc4ccc(F)cc4)n3)C2)c1 (stereo not drawn) [GSK1379708],0,1,11,0,33,0,0,7,1,14

# — PMC5540273 (PLoS ONE, 2017)
